Reference: PubChem BioAssay AID2734 (National Center for Advancing Translational Sciences (NCATS), 2010)
Results filed as inconclusive are left out. Calls of active or inactive are those of the source. The call rests on the fitted dose curve; in most records, active means well fitted inhibition curve with a large enough effect; inconclusive means small, poorly fitted or top-dose-only effect, or effect the other way; inactive means no such curve, though single readings can be large or run the other way.

Assay: High Content Assay for Compounds that inhibit the Assembly of the Perinucleolar Compartment: DNA Intercalation/PicoGreen Displacement Assay
Settings: fluorescence (intercalation counter-screen); series mostly up to 57.1 µM
Source text: High Content Assay for Compounds that inhibit the Assembly of the Perinucleolar Compartment
NIH Chemical Genomics Center [NCGC]
NIH Molecular Libraries Probe Centers Network [MLPCN]
Assay Submitter (PI): Sui Huang, Northwestern University, Feinberg School of Medicine, Cell and Molecular Biology, Chicago, Illinois.
The perinucleolar compartment (PNC) is a non-membrane-bound nuclear subdomain that is associated with but structurally distinct from the nucleolus. The PNC is a heritable trait, in which the number of PNCs per cell in daughter cells often mimics that of their mother cells. The PNC is heterogeneous in shape, is stable through interphase, disassembles during mitosis, and reassembles in early G1. […]
Therefore, we conducted a DNA intercalation/displacement assay on the lead candidates in order to exclude compounds with this mechanism of action. […] Compounds which displace the dye will decrease fluorescence intensity and were considered DNA intercalators/displacers. In order to rule out potential fluorescence artifacts, a measurement of compound plus DNA only was also calculated. […]
4. A baseline signal was measured using an Envision PMT based plate reader using a 488 nm excitation filter and a 520 nm emission filter. […]
6. Plates were incubated at 37 C for 10 minutes prior to being read on the envision plate reader. […]

Row | Compound | outcome
1 | Cc1c2ccncc2c(C)c2c1[nH]c1ccccc12 | inactive
2 | CCC(=NCc1cc(OC)cc(OC)c1)c1c(O)n(C)c(=O)n(C)c1=O | inactive
